Inconclusive results are not listed. Where a call stands in place of a potency, no number is given. The source made the active and inactive calls. Calls come from the whole dose curve; as a rule, active = well fitted inhibition curve with a large enough effect; inconclusive = small, poorly fitted or top-dose-only effect; inactive = no such curve, though single readings can be large or run the other way.
Potency is the fitted concentration of half-maximal effect.

The assay is described as follows: Acumen qHTS Assay for Inhibitors of the mTORC1 Signaling Pathway in WT MEF Cells: Hit Validation. Note: nearly all actives have a fitted effect of over 60% in size. To be noted: Acumen imaging; series mostly up to 37.3 µM. The procedure, abridged:
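Read-out is immunofluorescent phospho-rpS6 (Ser235/236) normalised to PI-stained cell number, reported as % active cells using a 7.5 nM rapamycin threshold. Cells: WT or Tsc2-/-, p53-/- MEFs, compound-exposed 24 h at 37C; PI count also tracks viability.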
(In general: Quantitative high-throughput screening tests each substance at several concentrations.)
Regarding `COc1cc(NC(=O)CSc2ccc(-c3ccccn3)nn2)cc(OC)c1`, the Potency result is “inactive”.

Turning to `CC(C)CCNc1nc(Nc2ccccc2)c2cnn(C)c2n1`, the Potency result was “inactive”.

Consider `CCNS(=O)(=O)c1cc(-c2nnc(Nc3cccc(C(F)(F)F)c3)c3ccccc23)ccc1C`, for which the Potency entry was “inactive”.

Turning to `CCC(C(=O)N1CCN(c2cccc(C)c2C)CC1)n1nc(C)c2sc3ccccc3c2c1=O` (stereo not given), the Potency entry is “inactive”.

For the compound `CCOc1cc(C(=O)Nc2ccc(-c3cn4cccnc4n3)cc2)cc(OCC)c1OCC`, the Potency entry is “inactive”.

Turning to `CCN1CCOC(=O)C1CC(=O)Nc1ccc(Br)cc1` (stereo not given), the Potency entry was “inactive”.

Regarding `CCS(=O)(=O)c1ncc(Cl)c(C(=O)N2CCN(c3cccc(Cl)c3)CC2)n1`, the Potency was 2610 nM (active).

Turning to `COc1ccccc1NC(=O)CSc1ccc(-c2ccccn2)nn1`, the Potency entry is “inactive”.

Turning to `Cc1nn(CCCC(=O)NCc2cccc(Cl)c2)c(=O)c2c1sc1ccccc12`, the Potency entry was “inactive”.

As for `CCOC(=O)c1ccc(N2C(=O)c3n[nH]c(C)c3C2c2cccc(Br)c2)cc1` (stereo not given), the Potency result was “inactive”.

Regarding `COc1cc(-c2ccno2)ccc1S(=O)(=O)N1CCN(c2cc(C)ccc2C)CC1`, the Potency result is “inactive”.

For `COc1ccc(NC(=O)CSc2nc3ccccc3nc2N2CCC(C)CC2)cc1`, the Potency entry is “inactive”.

On to `CCc1ccc(NC(=O)CSc2nccn2C2CCCC2)cc1`, for which the Potency result was “inactive”.

Consider `CC(C)N(C(=O)Cn1cc(S(=O)(=O)Cc2ccc(Cl)cc2)c2ccccc21)C(C)C`, for which the Potency result was “inactive”.

Turning to `Cc1cccc(-n2cnc3cc(C(=O)NC4CCCCCC4)ccc32)c1`, the Potency was 5210 nM (active).

`CCOc1ccc(CCNCc2c(C(=O)O)n(Cc3ccc(C)cc3)c3cc(OC)ccc23)cc1`: the Potency result is “inactive”.

As for `CCCS(=O)(=O)c1ncc(Cl)c(C(=O)N2CCN(c3ccc(OC)cc3)CC2)n1`, the Potency is 2930 nM (active).

Take `CCOc1ccc(-n2c(C)nc3c(cnn3-c3ccc(C)cc3)c2=O)cc1`: the Potency entry was “inactive”.

On to `CC(C)(C)C1CCc2c(sc(NC(=O)C3c4ccccc4Oc4ccccc43)c2C(N)=O)C1` (stereo not given), for which the Potency entry was “inactive”.

As for `COc1ccccc1C1C=C(c2ccc(Cl)cc2)Nc2nc(-c3ccc(Cl)cc3)nn21` (stereo not given), the Potency entry is “inactive”.

With `COc1cc(NC(=O)c2cccc3c2C(=O)N(C2CCCCC2)C3)cc(OC)c1OC`, the Potency result was “inactive”.

Consider `Cc1ccc(-c2nnc(Nc3ccc(O)cc3)c3ccccc23)cc1S(=O)(=O)N1CCCCC1`, for which the Potency result is “inactive”.

On to `COc1ccc(CCCc2nnc(SCC(=O)Nc3ccc(OC)cc3)o2)cc1`, for which the Potency result was “inactive”.

In the case of `Cc1nnc(C(=O)NC(C)(C)c2nc(C(=O)NCc3ccc(F)cc3)c(O)c(=O)n2C)o1`, the Potency result is “inactive”.

For the compound `COc1ccc(-c2[nH]nc3nc(-c4cc(OC)c(OC)c(OC)c4)cc(C(=O)O)c23)cc1`, the Potency entry is “inactive”.

For the compound `CCOC(=O)c1cnc2ccc(OCC)cc2c1NCCc1ccc(OC)c(OC)c1`, the Potency result is “inactive”.

As for `COc1ccc(OC)c(Nc2c3c(nc4ccccc24)CCC3)c1`, the Potency is 585 nM (active).

With `CC(C)(C)OC(=O)N1CCC(c2c(C(=O)NCCN3CCC(Cc4ccccc4)CC3)cnn2-c2cccc(Cl)c2)CC1`, the Potency is 10400 nM (active).

As to `Cc1nn(CC(=O)N2CCN(c3ccccc3F)CC2)c(=O)c2cccn12`, the Potency entry is “inactive”.

As for `O=C(/C=C/c1ccco1)Nc1ccc(Cl)c(-c2nc3cc(Cl)ccc3o2)c1`, the Potency result was “inactive”.

In the case of `Cc1oc2c(cc(NS(=O)(=O)c3ccc(C(C)C)cc3)c3ccccc32)c1C(=O)OCc1ccccc1`, the Potency entry was “inactive”.

On to `Cc1cccc(N(CC(=O)NCCSc2ccc(Cl)cc2)S(=O)(=O)c2ccccc2)c1C`, for which the Potency result was “inactive”.

Regarding `COc1ccc(CCNC(=O)c2ccc3c(c2)N(Cc2ccccc2)CCS3)cc1OC`, the Potency entry was “inactive”.

Turning to `O=C(Nc1ccccc1)N(Cc1cccc(Cl)c1)c1ccccn1`, the Potency entry was “inactive”.

On to `Cc1nn(CCCC(=O)NCc2ccccc2)c(=O)c2c1sc1ccccc12`, for which the Potency result was “inactive”.

For `O=C(C1CCN(c2nc3ccccc3[nH]2)CC1)N1CCN(c2cccc(Cl)c2)CC1`, the Potency entry is “inactive”.

Regarding `COc1ccc(N2CC(c3nc(-c4cc(OC)c(OC)c(OC)c4)no3)CC2=O)cc1Cl` (stereo not given), the Potency entry is “inactive”.

In the case of `CCC(Sc1nncn2c1cc1oc(C)cc12)C(=O)Nc1ccc(F)cc1` (stereo not given), the Potency result was “inactive”.

With `O=C(COc1ccc(F)cc1)Nc1ccc(Cl)c(-c2nc3ccccc3[nH]2)c1`, the Potency entry was “inactive”.

For the compound `CCCCN(C)C(=O)CSc1c2c(nc3ccc(Cl)cc13)CCCC2`, the Potency entry is “inactive”.
